Parameters in all cases: scale not given: direction of the effect not stated beside the values
In test [1] the target is Protein translocase subunit SecA (Escherichia coli (strain K12)) (UniProt P10408). The test is described as follows: Assay to Identify E. coli SecA ATPase Inhibitors. As to conditions: 30 µM. The class given is functional.
Test [2] deals with T1, Ubiquitin-activating enzyme e1, putative (Leishmania donovani (strain BPK282A1)) (UniProt E9BSI1).
T1 sequence (whole entry): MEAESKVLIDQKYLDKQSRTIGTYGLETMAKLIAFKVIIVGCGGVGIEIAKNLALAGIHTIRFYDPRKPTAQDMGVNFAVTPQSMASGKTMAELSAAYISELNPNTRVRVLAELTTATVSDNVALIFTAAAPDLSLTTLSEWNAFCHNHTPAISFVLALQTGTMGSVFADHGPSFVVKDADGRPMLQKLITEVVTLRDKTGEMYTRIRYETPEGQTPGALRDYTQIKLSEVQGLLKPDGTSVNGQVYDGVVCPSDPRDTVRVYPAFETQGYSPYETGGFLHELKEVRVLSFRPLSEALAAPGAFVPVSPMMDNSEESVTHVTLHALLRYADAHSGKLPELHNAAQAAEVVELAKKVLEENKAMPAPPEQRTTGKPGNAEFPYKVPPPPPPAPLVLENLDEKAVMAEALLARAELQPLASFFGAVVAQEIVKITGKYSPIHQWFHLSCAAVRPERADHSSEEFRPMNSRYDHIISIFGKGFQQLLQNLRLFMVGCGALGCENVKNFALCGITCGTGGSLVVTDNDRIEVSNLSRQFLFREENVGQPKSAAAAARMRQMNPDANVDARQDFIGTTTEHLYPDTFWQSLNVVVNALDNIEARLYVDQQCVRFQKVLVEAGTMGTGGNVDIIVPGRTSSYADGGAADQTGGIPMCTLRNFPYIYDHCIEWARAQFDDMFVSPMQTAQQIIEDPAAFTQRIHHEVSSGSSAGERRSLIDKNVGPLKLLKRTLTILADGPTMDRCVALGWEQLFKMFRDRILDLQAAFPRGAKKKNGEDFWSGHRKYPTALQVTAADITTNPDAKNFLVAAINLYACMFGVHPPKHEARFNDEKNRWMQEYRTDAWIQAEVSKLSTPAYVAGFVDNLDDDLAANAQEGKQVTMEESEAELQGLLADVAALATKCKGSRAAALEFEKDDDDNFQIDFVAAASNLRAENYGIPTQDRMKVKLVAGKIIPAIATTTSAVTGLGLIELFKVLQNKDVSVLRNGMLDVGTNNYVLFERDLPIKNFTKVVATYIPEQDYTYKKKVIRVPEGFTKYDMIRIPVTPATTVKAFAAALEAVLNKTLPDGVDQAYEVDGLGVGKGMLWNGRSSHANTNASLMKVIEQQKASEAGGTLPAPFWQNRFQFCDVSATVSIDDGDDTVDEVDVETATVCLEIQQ
The test can be described thus: Leishmania donovani Ubiquitin Activating Enzyme (LdE1). As to conditions: 30 µM. The class given is functional.

In test [3] the target is AMP-activated protein kinase, AMPK (Homo sapiens) (UniProt P54646+O43741+P54619+Q9UGJ0+Q9Y478+Q13131+Q9UGI9). The test can be described thus: AMP-dependent Kinase enzyme assay. An in vitro enzyme assay that detects ADP turnover that is directly proportional to AMPK activity. This uses naive AMPK that is activated during the assay with MK-8722. The class given is functional. Conditions: 30 µM.

For test [4], the target named is Sialic acid-binding Ig-like lectin 9 (Homo sapiens) (UniProt Q9Y336). The test is described as follows: Hs-Siglec9 ALPHAscreen SOP 20170721. Conditions: 10 µM. (Alpha assays give light when donor and acceptor beads are brought close together.)
The test system of test [5] is Trypanosoma cruzi. The test is described as follows: Trypanosoma cruzi phosphomannomutase and mannose-1-phosphate guanylyltransferase assay. The class given is functional. Conditions: 10 µM.
Test [6] deals with T2, Arginase-2, mitochondrial (Homo sapiens) (UniProt P78540).
T2 sequence (whole entry): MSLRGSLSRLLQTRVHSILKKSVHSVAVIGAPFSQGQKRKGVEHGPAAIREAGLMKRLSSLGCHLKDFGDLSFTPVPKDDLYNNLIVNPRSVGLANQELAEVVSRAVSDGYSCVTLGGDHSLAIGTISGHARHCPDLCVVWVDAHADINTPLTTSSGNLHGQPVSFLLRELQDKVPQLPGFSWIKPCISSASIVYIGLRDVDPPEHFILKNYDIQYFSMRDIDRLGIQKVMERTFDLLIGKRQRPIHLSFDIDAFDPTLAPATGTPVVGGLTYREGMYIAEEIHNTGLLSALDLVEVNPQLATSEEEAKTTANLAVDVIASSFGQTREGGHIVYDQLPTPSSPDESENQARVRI
The test is described as follows: in vitro enzyme assay to detect the production of urea directly proportional to the activity of Arginase II. Further: in the data most compounds retested in dose-response had high values. The class given is functional. As to conditions: 33.3 µM.

For test [7], the target named is T3, Proteasome subunit beta (Trypanosoma cruzi) (UniProt O96673).
T3 sequence (whole entry): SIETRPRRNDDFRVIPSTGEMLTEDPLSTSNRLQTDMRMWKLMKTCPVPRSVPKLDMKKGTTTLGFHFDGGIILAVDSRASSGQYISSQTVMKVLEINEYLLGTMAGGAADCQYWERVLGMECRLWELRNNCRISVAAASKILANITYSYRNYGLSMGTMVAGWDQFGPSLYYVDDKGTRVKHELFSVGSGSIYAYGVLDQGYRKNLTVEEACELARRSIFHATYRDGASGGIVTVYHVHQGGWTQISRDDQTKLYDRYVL
The test is described as follows: Trypanosoma cruzi proteasome chymotrypsin-like activity (TcProtChymo) assay. Further: in the data most compounds retested in dose-response had high values. The class given is functional. As to conditions: 9.37 µM.

Test [8] is filed under the species Homo sapiens. The test can be described thus: To identify inhibition of the IFN signalling (Jak-Stat) pathway via expression of an eGFP reporter gene under the control of an IFN-stimulated response element (ISRE) containing MxA promoter. The class given is functional. As to conditions: 30 µM. A general note: A reporter such as luciferase makes a cellular process visible.

Test [9] has as its target T4, Tyrosyl-tRNA synthetase, putative (Trypanosoma cruzi (strain CL Brener)) (UniProt Q4DSP6).
T4 sequence (whole entry): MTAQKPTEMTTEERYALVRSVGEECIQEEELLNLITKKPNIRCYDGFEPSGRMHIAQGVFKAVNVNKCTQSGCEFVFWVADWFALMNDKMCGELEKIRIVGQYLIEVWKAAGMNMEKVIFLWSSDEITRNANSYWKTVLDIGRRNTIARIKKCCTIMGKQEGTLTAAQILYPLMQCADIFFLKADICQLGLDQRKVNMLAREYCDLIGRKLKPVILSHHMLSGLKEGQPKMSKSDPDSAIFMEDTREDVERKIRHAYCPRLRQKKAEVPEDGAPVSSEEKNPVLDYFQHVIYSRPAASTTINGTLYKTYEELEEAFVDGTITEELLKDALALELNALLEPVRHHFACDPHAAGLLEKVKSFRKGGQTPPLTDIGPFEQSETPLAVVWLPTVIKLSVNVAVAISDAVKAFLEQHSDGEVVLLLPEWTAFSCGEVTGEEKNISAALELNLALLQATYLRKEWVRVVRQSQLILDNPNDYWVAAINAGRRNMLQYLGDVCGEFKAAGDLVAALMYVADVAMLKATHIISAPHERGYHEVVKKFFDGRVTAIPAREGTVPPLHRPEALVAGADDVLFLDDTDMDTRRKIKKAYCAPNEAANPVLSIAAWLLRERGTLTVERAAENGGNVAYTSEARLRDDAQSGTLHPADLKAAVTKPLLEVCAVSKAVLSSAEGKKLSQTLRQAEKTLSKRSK
The test can be described thus: Trypanosoma cruzi tyrosyl tRNA synthetase (TcYRS) _High Tyrosine SOP. Further: in the data most compounds retested in dose-response had high values. Conditions: 30 µM. The class given is functional.

The target in test [10] is T4, Tyrosyl-tRNA synthetase, putative (Trypanosoma cruzi (strain CL Brener)). The test is described as follows: Trypanosoma cruzi tyrosyl tRNA synthetase (TcYRS) SOP. The class given is functional. As to conditions: 30 µM.
Test [11] addresses Chromo domain-containing protein 1 (Saccharomyces cerevisiae (strain ATCC 204508 / S288c) (Baker's yeast)) (UniProt P32657). The test is described as follows: ScCHD-1 Enzyme Inhibition Assay. Further: in the data most compounds retested in dose-response had high values. Conditions: 30 µM. The class given is functional.

For some of these results: Results with a measured potency or affinity are listed apart.

Chain of Sialic acid-binding Ig-like lectin 9 (Homo sapiens) (Q9Y336 whole entry): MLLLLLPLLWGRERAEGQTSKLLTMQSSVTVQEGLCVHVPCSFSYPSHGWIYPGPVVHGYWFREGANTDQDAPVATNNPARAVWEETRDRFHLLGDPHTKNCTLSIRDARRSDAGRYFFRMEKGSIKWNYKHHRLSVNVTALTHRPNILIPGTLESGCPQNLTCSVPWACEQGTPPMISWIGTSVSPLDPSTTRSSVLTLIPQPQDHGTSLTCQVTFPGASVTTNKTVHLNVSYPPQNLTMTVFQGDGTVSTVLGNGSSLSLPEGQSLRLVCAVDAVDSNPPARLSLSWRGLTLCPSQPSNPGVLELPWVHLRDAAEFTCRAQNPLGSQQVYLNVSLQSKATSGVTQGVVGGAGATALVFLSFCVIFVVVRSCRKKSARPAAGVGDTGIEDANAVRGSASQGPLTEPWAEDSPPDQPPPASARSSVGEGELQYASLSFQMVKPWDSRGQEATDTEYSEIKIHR
Chain of Chromo domain-containing protein 1 (Saccharomyces cerevisiae (strain ATCC 204508 / S288c) (Baker's yeast)) (P32657 whole entry, the tested form may be a part): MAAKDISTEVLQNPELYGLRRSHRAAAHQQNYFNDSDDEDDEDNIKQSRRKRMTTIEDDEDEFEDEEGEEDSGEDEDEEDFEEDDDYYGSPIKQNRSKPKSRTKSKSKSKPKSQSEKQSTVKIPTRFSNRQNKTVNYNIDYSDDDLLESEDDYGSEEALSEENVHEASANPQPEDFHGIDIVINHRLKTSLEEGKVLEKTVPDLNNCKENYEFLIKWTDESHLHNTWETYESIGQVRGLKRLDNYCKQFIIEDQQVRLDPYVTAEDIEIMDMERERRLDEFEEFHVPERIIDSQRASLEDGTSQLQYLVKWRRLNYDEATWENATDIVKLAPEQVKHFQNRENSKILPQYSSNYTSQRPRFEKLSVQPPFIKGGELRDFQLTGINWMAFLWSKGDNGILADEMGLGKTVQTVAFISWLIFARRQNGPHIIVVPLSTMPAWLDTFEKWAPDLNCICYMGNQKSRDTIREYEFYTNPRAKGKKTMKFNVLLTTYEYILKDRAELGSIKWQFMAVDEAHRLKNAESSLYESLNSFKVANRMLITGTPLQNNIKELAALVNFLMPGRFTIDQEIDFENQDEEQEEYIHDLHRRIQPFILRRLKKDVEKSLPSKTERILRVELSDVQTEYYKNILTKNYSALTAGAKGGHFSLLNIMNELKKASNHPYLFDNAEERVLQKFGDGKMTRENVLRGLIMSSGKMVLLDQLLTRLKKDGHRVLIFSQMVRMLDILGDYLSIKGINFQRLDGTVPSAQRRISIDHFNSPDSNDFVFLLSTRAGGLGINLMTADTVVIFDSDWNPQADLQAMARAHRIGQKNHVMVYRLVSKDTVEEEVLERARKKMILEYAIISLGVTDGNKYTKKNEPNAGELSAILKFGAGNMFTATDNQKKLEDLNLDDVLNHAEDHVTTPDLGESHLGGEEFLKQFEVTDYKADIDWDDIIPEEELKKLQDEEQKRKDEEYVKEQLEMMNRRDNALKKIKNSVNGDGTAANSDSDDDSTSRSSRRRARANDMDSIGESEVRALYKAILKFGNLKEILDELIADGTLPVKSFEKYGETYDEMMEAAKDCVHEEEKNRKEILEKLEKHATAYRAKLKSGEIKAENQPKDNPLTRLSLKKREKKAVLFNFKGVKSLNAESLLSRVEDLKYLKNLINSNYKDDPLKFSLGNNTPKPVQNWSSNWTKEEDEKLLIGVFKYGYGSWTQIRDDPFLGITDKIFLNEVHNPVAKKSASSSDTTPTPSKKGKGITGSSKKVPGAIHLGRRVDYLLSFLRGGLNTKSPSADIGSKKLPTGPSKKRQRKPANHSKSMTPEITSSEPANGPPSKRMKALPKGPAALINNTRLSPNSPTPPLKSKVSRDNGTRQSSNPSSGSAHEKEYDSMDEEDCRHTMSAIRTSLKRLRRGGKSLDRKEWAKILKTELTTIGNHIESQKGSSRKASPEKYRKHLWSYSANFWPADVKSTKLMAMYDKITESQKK
Chain of Protein translocase subunit SecA (Escherichia coli (strain K12)) (P10408 whole entry): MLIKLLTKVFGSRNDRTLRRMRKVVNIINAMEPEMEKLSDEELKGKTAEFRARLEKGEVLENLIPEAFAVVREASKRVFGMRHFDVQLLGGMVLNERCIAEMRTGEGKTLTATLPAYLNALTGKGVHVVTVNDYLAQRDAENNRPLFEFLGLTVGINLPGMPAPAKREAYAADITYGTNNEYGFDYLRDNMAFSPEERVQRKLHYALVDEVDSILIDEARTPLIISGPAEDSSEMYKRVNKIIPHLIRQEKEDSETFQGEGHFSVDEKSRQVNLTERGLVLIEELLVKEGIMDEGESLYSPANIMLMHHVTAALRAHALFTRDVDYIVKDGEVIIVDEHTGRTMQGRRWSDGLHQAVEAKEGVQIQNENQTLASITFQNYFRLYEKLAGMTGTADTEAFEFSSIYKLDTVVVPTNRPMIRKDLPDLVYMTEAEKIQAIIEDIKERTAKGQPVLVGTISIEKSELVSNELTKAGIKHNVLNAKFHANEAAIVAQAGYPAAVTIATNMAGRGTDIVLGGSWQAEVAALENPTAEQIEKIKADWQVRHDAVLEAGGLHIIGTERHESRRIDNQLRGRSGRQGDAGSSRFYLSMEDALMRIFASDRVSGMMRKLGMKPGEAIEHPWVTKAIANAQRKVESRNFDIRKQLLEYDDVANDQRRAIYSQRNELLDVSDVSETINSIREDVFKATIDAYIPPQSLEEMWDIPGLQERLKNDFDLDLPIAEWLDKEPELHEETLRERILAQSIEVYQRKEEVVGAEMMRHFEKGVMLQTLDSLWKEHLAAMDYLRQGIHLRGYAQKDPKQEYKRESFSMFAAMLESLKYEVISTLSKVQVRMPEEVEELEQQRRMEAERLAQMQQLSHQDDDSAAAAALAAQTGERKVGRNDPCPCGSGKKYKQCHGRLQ

As for `CCO[C@@H]1CO[C@@]2(CCCN(Cc3scnc3C)C2)C1`, the Percent Effect was -2.88% in [1]; 0% in [2]; -3.01% in test [3]; 9.05% in test [4]; 7.14% in test [5]; -5.19% in [6]. In addition, the Percent Effect was 9.85% in test [7]; 3.99% in test [8]; -4.17% in [9]; 3.7% in test [10]; -0.793% in [11].
As to `CC(NC(=O)COc1nc(C(C)(C)C)no1)c1ccco1` (stereo unspecified), the Percent Effect was -6.83% in test [1]; 2.7% in test [2]; 5.6% in [3]; 2.63% in test [4]; 4.25% in [5]; 2.86% in test [6]. The Percent Effect in test [7] was 3.45%; in test [8], -3.88%; in test [9], 4.76%; in test [10], 9.76%; in [11], -1.56%.
In the case of `Cc1nn(C)c(C)c1CNC1CCOc2ccccc21` (stereo unspecified), the Percent Effect in test [1] is -2.99%; in test [2], 5.41%; in test [3], -3.93%; in [4], -3.92%; in test [5], -4.01%; in test [6], -1.74%. The Percent Effect is 13.7% in test [7]; 20% in test [8]; 0% in test [9]; 8.64% in test [10]; -2.87% in test [11].
Consider `O=c1ccc(-c2cccs2)nn1CN1CCN(Cc2ccccc2)CC1`, for which the Percent Effect in test [1] is -4.73%; in [2] it was -1.33%; in test [3] it was 2.74%; in [4] it was 1.22%; in test [5] it was 5.3%; in [6], -10.4%. Further, the Percent Effect in test [7] was 11.7%; in test [8] it was 20.2%; in test [9], 3.17%; in test [10], 10.3%; in test [11], -12.8%.
`O=C(c1ccco1)N1C[C@@H]2OCCN(CCN3CCCC3)[C@@H]2C1`: the Percent Effect in test [1] was -2.67%; in [2], 5.41%; in test [3] it was 5.74%; in test [4], -2.98%; in [5] it was -1.07%; in test [6], 1.59%. Also, the Percent Effect was 16.1% in [7]; -16.1% in [8]; 2.16% in test [9]; 5.13% in [10]; 4.02% in [11].
As for `Cc1noc(C)c1-c1cncc(C2CCCN2Cc2cncnc2)n1` (stereo unspecified), the Percent Effect was -2.17% in [1]; 2.67% in [2]; 6.8% in test [3]; -2.83% in test [4]; -3.54% in [5]; 1.63% in test [6]. For the same molecule, the Percent Effect was 5.55% in [7]; 18.2% in test [8]; 4.25% in [9]; 8.97% in [10]; -6.34% in [11].
For `COCCN1C[C@H]2CC[C@@]3(N=C(C)N(CC4CC4)C3=O)[C@H]2C1`, the Percent Effect in test [1] is -4.99%; in test [2], 5.41%; in test [3], 1.81%; in test [4] it was -4.12%; in test [5] it was -0.391%; in [6], -0.417%. Also, the Percent Effect in test [7] came out at 8.71%; in [8], 7.83%; in test [9], 6.93%; in test [10] it was 8.54%; in [11], 1.06%.
As for `CCOc1cc(C)ccc1NC(=O)N(C)Cc1cnn(C)c1`, the Percent Effect in test [1] was -3.73%; in test [2], 10.8%; in test [3], -11.8%; in test [4], 16.5%; in [5], 4.81%; in test [6], 0.401%. The Percent Effect was -2.52% in test [7]; 11.9% in [8]; 6.4% in test [9]; 16.1% in test [10]; -9.07% in test [11].
For the molecule `Cc1ccc(CC(=O)N2CC[C@@H]3CN(CCN(C)C)CCO[C@@H]3C2)cc1`, the Percent Effect was -0.0347% in test [1]; 8.11% in test [2]; 9.51% in test [3]; -10.3% in test [4]; -7.33% in test [5]; 2.87% in test [6]. Further, the Percent Effect was 19.7% in test [7]; 4.98% in test [8]; 4.32% in test [9]; 5.13% in test [10]; -4.03% in test [11].
`Cc1ccccc1CS(=O)(=O)NCCCN1CCCCC1`: the Percent Effect in [1] was -6.3%; in [2], 5.33%; in test [3], 6.44%; in test [4], 24.2%; in test [5], 0.292%; in [6] it was 2.6%. For the same molecule, the Percent Effect was 6.63% in test [7]; 7.26% in test [8]; 1.64% in test [9]; 3.7% in [10]; -2.2% in test [11].
As to `N#Cc1cccnc1NCCNC(=O)N1CCCC(C(F)(F)F)C1` (stereo unspecified), the Percent Effect in [1] is -0.35%; in [2], 10.8%; in test [3] it was -2.73%; in [4] it was 11.1%; in test [5] it was 4.83%; in test [6], 13.3%. Also, the Percent Effect in test [7] is 19%; in test [8], 23.4%; in test [9], 4.76%; in test [10], 19.5%; in test [11], -4.05%.

Values taken from ChEMBL document CHEMBL3988442, “University of Dundee, Small-Polar-MMV Screening Library” (2021).
